Test [1] can be described thus: qHTS assay to test for compound auto fluorescence at 535 nm (green) in HEK293 cells (AID 720680).
The nature of test [2]: qHTS assay to test for compound auto fluorescence at 460 nm (blue) in HEK293 cell free culture (AID 720681). In a few lines:
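Compounds were added to cell-free DMEM with 10% FBS and fluorescence read directly. The blue channel used 405 nm excitation and 460 nm emission, with triamterene as the reference fluorophore.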
A general note: qHTS replaces the single test concentration by a dilution series.

Test [3] in a line: qHTS assay to test for compound auto fluorescence at 535 nm (green) in HEK293 cell free culture (AID 720682). In a few lines: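 Steps: dispense DMEM/10% FBS into empty wells; pin in compound or DMSO; measure fluorescence at 485/535 nm. Values are fluorescein equivalents.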
A short description of test [4]: qHTS assay to test for compound auto fluorescence at 590 nm (red) in HEK293 cell free culture (AID 720683). In a few lines: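 Cell-free wells of DMEM with 10% FBS received compound, and intrinsic fluorescence was read at excitation/emission 540/590 nm. Values expressed as equivalence to Rose Bengal sodium.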
The nature of test [5]: qHTS assay to test for compound auto fluorescence at 460 nm (blue) in HepG2 cell free culture (AID 720685). The procedure, abridged:
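Compound (23 nL) or DMSO pinned into cell-free MEM with 10% FBS; blue fluorescence read at 405/460 nm excitation/emission, expressed as auto-fluorescence equivalency to triamterene.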

Test [6] in a line: qHTS assay to test for compound auto fluorescence at 535 nm (green) in HepG2 cell free culture (AID 720686).
Test [7] is described as follows: qHTS assay to test for compound auto fluorescence at 460 nm (blue) in HepG2 cells (AID 720687). The procedure, abridged: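 HepG2 cells in MEM with 10% FBS, attached overnight at 37 C, were exposed to compound or DMSO for 1 hr at 37 C, 5% CO2. Blue fluorescence was read at 405/460 nm, with triamterene as reference fluorophore.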
The target of test [8] is Glucocorticoid receptor (Homo sapiens) (UniProt P04150). The test is described as follows: qHTS assay to identify small molecule agonists of the glucocorticoid receptor (GR) signaling pathway (AID 720691; active = well fitted activation curve with a large enough effect in the signal ratio in the repeat runs, not every such curve was filed as active; the % refers to the signal ratio). In a few lines: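 GR-bla HeLa cells carrying a GRE-driven beta-lactamase reporter, exposed to compounds for 18 h at 37 C. Reporter activation read as fluorescence after 2 h with LiveBLAzer B/G FRET substrate at room temperature.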
Sequence of Glucocorticoid receptor (Homo sapiens) (P04150 whole entry, looked up): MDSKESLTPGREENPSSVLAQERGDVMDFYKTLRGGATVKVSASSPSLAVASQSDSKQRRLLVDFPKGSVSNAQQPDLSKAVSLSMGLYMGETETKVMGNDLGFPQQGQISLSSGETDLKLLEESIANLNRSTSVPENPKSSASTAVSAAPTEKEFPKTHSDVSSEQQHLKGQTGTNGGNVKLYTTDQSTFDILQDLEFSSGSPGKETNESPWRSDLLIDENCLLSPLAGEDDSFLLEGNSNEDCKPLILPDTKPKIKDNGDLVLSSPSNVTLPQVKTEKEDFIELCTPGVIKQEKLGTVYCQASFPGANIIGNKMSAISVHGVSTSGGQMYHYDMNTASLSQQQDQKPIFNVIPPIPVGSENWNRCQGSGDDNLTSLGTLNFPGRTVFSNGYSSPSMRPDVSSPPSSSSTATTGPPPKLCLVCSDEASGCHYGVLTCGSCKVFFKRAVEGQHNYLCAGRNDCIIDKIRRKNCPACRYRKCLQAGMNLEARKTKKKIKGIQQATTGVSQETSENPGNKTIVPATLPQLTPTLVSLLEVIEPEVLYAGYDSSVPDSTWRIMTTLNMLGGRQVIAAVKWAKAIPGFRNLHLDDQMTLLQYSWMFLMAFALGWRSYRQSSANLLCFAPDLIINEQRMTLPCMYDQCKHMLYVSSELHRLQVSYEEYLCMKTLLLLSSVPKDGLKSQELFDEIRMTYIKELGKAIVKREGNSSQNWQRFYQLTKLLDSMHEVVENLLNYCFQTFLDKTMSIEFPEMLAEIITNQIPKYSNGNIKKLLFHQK

Test [9] shares this target. Kind of test: qHTS assay to identify small molecule antagonists of the glucocorticoid receptor (GR) signaling pathway (AID 720692; active = well fitted inhibition curve with a large enough effect in the signal ratio in the repeat runs, not every such curve was filed as active; the % refers to the signal ratio; also: potency is read from the fitted curve at half-maximal effect). The procedure, abridged:
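GR-bla HeLa cells carrying a GRE-driven beta-lactamase reporter received compound after 4 h plating, then dexamethasone (5 nM final). After 18 h at 37C, the FRET substrate was loaded for 2 h at room temperature and fluorescence read.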

Test [10] in a line: qHTS assay to identify small molecule antagonists of the glucocorticoid receptor (GR) signaling pathway - cell viability counter screen (AID 720693). Also: nearly all actives have a fitted effect of over 55% in size.
A short description of test [11]: qHTS assay to identify small molecule antagonists of the androgen receptor (AR) signaling pathway - cell viability counter screen (AID 743033; also: nearly all actives have a fitted effect of over 45% in size; also: potency is read from the fitted curve at half-maximal effect).
Test [12] has as its target Androgen receptor (Homo sapiens) (UniProt P10275). Kind of test: qHTS assay to identify small molecule antagonists of the androgen receptor (AR) signaling pathway (AID 743035; active = well fitted inhibition curve with a large enough effect in the signal ratio in the repeat runs, not every such curve was filed as active; the % refers to the signal ratio). The procedure, abridged:
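HEK293 cells stably carrying UAS-beta-lactamase reporter, 2,000/well, given compounds plus R1881 agonist and incubated 16 h at 37C. LiveBLAzer B/G FRET substrate then added for 2 h at room temperature before fluorescence reading.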

For test [13] the target is unchanged. Kind of test: qHTS assay to identify small molecule agonists of the androgen receptor (AR) signaling pathway using the MDA cell line (AID 743040; also: nearly all actives have a fitted effect of over 20% in size). In a few lines: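 MDA-kb2 breast carcinoma cells carrying MMTV-luciferase (responsive to AR and GR), plated 5 h then treated 16 h with compounds at 37C, 0% CO2. Read-out was ONE-Glo luminescence after 30 min at room temperature.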

The nature of test [14]: qHTS assay to test for compound auto fluorescence at 590 nm (red) in HepG2 cell free culture (AID 720684). In a few lines: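 Compound was pinned into wells holding MEM with 10% FBS and no cells, and red fluorescence was read at Ex/Em 540/590 nm. Signal is expressed as auto fluorescence equivalency relative to Rose Bengal sodium.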
Test [15] is described as follows: qHTS assay for identifying genotoxic compounds that show differential cytotoxicity against isogenic chicken DT40 cell lines with known DNA damage response pathways - wild type cell line (AID 743012). Also: nearly all actives have a fitted effect of over 60% in size. Also: potency is read from the fitted curve at half-maximal effect. In a few lines: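 Wild-type DT40 cells (300/well) exposed to compounds for 40 hours at 37 C/5% CO2. Viability read by CellTiter-Glo luminescence after 30 min at room temperature.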

Test [16] can be described thus: qHTS assay for identifying genotoxic compounds that show differential cytotoxicity against isogenic chicken DT40 cell lines with known DNA damage response pathways - Rev3 mutant cell line (AID 743014). Also: nearly all actives have a fitted effect of over 55% in size. Also: potency is read from the fitted curve at half-maximal effect.
Test [17] in a line: qHTS assay for identifying genotoxic compounds that show differential cytotoxicity against isogenic chicken DT40 cell lines with known DNA damage response pathways - Rad54/Ku70 mutant cell line (AID 743015). Also: nearly all actives have a fitted effect of over 60% in size. Also: potency is read from the fitted curve at half-maximal effect.
A short description of test [18]: qHTS assay to identify small molecule antagonists of the androgen receptor (AR) signaling pathway using the MDA cell line - cell viability counter screen (AID 743041; also: nearly all actives have a fitted effect of over 45% in size). The procedure, abridged:
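MDA-kb2 AR-luc cells (MMTV-luciferase, AR/GR responsive) treated with compounds plus R1881 agonist for 16 h at 37C. CellTiter-Fluor added at 15.5 h; fluorescence read after 30 min in the same wells.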

Test [19] concerns the target Androgen receptor (Homo sapiens) (UniProt P10275). The test is described as follows: qHTS assay to identify small molecule antagonists of the androgen receptor (AR) signaling pathway using the MDA cell line (AID 743042; also: nearly all actives have a fitted effect of over 55% in size). In a few lines:
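MDA-kb2 breast carcinoma cells carrying MMTV-luciferase (AR/GR responsive) were co-treated with compounds and the agonist R1881 for 16 h at 37C. Inhibition read as ONE-Glo luminescence; CellTiter-Fluor fluorescence measured in parallel for cytotoxicity.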

Test [20] shares this target. The test is described as follows: qHTS assay to identify small molecule agonists of the androgen receptor (AR) signaling pathway (AID 743036; active = well fitted activation curve with a large enough effect in the signal ratio in the repeat runs, with a control signal flat, not every such curve was filed as active; the % refers to the signal ratio). In a few lines:
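Reporter line: GeneBLAzer AR-UAS-bla-GripTite (HEK293). Steps: plate cells, 4 h rest, add compounds, 16 h at 37C, add LiveBLAzer B/G substrate, 2 h at RT, read fluorescence.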

Structures are written as SMILES. A number with no mark means an inactive call. Results filed as inconclusive are left out. Activity calls are given as the source filed them. Unless noted, calls follow the shape of the dose curve; as a rule, active = well fitted curve in the direction sought with a large enough effect in the repeat runs; inconclusive = weak or mixed curves; inactive = no such curve, though single readings can be large; an effect the other way counts as inactive or inconclusive.
% is scaled to controls: 0 for no effect and ±100 for the full control effect.

Sequence of Androgen receptor (Homo sapiens) (P10275 whole entry, looked up): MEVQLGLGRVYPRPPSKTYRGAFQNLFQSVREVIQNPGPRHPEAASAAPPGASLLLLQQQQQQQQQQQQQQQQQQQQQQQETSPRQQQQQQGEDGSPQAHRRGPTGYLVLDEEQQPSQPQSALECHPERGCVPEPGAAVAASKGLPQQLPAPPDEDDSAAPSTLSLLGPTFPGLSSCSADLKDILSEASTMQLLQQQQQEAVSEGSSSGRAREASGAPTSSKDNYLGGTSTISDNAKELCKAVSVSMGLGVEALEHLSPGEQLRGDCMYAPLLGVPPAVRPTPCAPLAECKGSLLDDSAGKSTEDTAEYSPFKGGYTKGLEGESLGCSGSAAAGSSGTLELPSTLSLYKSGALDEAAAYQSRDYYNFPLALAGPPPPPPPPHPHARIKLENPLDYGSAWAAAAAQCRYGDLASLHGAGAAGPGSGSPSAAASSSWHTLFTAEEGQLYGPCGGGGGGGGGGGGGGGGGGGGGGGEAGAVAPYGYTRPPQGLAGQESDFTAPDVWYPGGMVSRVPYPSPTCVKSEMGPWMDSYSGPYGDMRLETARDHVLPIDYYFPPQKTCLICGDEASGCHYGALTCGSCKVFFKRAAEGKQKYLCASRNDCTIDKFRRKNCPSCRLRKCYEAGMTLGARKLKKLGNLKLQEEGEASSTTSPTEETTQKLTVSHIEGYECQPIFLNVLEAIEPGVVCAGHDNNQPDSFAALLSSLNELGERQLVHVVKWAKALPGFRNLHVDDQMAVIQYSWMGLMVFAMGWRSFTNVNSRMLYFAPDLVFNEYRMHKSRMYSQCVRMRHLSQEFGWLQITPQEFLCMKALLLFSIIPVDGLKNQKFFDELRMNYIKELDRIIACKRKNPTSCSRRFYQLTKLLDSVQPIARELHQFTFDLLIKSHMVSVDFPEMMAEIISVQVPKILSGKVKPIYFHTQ

Consider `CCOc1cccc(-n2cc(C(=O)N3CCN(c4cc(C(=O)O)c5ccccc5c4)CC3)nc2-c2ccc(C)cc2)c1`, for which the compound was classed as inactive in test [1], in test [3], in [4], in [6] and in test [13]. The Potency result in test [2], in test [5], in test [7], in [8], in [10] and in test [11] was “inactive” in each case. For the same compound, the Potency entry in test [12] was “inactive”. In addition, the Potency in [9] is 14.8 µM (active).

As to `CN1C[C@H](C(=O)N[C@]2(C)O[C@@]3(O)[C@@H]4CCCN4C(=O)[C@H](Cc4ccccc4)N3C2=O)C[C@@H]2c3cccc4[nH]cc(c34)C[C@H]21`, the compound was called inactive in [1], in test [4], in [14] and in test [6]. Moreover, the Potency result in test [2], in [5], in test [7], in test [8], in test [9] and in test [10] was “inactive” each time. Further, the Potency entry in [11] and in test [18] was “inactive” throughout. Further, the Potency was 23.7 µM (active) in test [15], 29.8 µM (active) in test [16] and 16.8 µM (active) in [17].

Take `Oc1cc2c(cc1O)[C@H]1c3ccc(O)c(O)c3OC[C@@]1(O)C2`: the call in test [1], in [3], in test [4] and in [6] was inactive. In addition, the Potency entry in [2], in test [7], in [8] and in [10] was “inactive” in each case. For the same compound, the Potency is 43.8 µM (active) in test [15], 22 µM (active) in test [16] and 31 µM (active) in test [17].

For `O=c1cc(-c2ccccc2)oc2ccc3ccccc3c12`, the outcome in test [1], in test [3], in [4] and in test [6] was inactive. The Potency entry in test [2], in test [7], in test [18] and in test [19] was “inactive” in each case. Also, the Potency in test [16] was 15.4 µM (active); in [11] it was 21.9 µM (active).

`CC1CC(C)C(=O)C1=O` (stereo unspecified): the compound was called inactive in test [1], in test [3], in test [4] and in [6]. Also, the Potency entry in [2], in test [5], in test [7], in test [8], in test [9] and in [15] was “inactive” in each case. Moreover, the Potency entry in test [16], in test [17], in test [11] and in [18] was “inactive” throughout.

In the case of `CCOC(=O)/C=C/C(=O)OCC`, the result in test [1], in test [3], in test [4] and in [6] was inactive. Besides, the Potency result in [2], in [5], in test [7], in [8], in test [9] and in test [15] was “inactive” each time. For the same compound, the Potency result in test [16], in test [17], in test [11] and in [18] was “inactive” in each case.

Take `Cc1cccc(N(C)C(=S)Oc2ccc3c(c2)CCC3)c1`: the compound was classed as inactive in test [1], in [3], in test [4] and in test [6]. Besides, the Potency result in [2], in test [5], in test [7], in test [8] and in test [10] was “inactive” each time.

Consider `CCOc1ccccc1O[C@H](c1ccccc1)[C@H]1CNCCO1`, for which the compound was classed as inactive in test [1], in test [3], in test [4] and in [6]. The Potency entry in test [2], in test [5], in test [7], in [8], in [9] and in test [10] was “inactive” each time. The Potency entry in [11] and in [18] was “inactive” in each case. Besides, the Potency in test [15] is 29.8 µM (active); in test [16], 26.6 µM (active); in test [17], 13.3 µM (active).

As for `CCOc1ccc(Cc2nccc3cc(OCC)c(OCC)cc23)cc1OCC`, the fluorescence, % of fluorescein in test [1] was -0.066% [at 18.6 µM]. Besides, the results for the fluorescence, % of fluorescent control in test [2], in [4] and in test [7] were 0.019% [at 18.6 µM], 0.116% [at 18.6 µM] and -0.0004% [at 18.6 µM], respectively. In addition, the activity change in test [3] is 0.0026% [at 18.6 µM]. In test [6], the fluorescence, % of fluorescein control is 0.0297% [at 18.6 µM]. Further, the Potency result in test [8], in test [10], in [12] and in [18] was “inactive” each time. Further, the results for the Potency in test [15], in test [16] and in test [17] were 4.03 µM (active), 5.07 µM (active) and 5.07 µM (active), respectively. Moreover, the outcome in [20] and in test [13] was inactive.

The values are drawn from PubChem BioAssay (Tox21).
